The text below walks through data of PubChem BioAssay.

Where “and” joins values, the source holds several entries; their conditions need not be identical. Equal entries are not always repeated. Calls of active or inactive are those of the source.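 How the source made its calls, unless noted: active means at least 20% inhibition of 6-phosphogluconate dehydrogenase activity; inactive means the rest.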

The target of test [1] is 6-phosphogluconate dehydrogenase, decarboxylating (Homo sapiens) (UniProt P52209). The experiment in a line: inhibition of human phosphogluconate dehydrogenase – biochemical, recombinant enzyme, NADPH absorbance, primary screen (AID 1159550). The following applies: recombinant 6PGD, NADPH absorbance 341 nm; at 10 µM; stronger effect = higher value.
A short description of test [2]: signal quenchers or enhancers, Cy5 substrate/SSB – biochemical, NIH Clinical Collection, E. coli SSB, artefact control for HCV NS3 helicase inhibitor project (AID 743268; call rule not given here). The following applies: Cy5-oligo bound E. coli SSB, fluorescence interference.
Test [3] concerns Hepatitis C virus NS3 helicase. In words: blockers of NS3h binding to DNA – biochemical, fluorescence polarization, NIH Clinical Collection, primary screen (AID 743270; call rule not given here). Particulars: NS3 helicase binding to Cy5-dT15 DNA, stronger effect = higher value, concentration not given here.
Test [4] deals with Single-stranded DNA-binding protein (Escherichia coli (strain K12)) (UniProt P0AGE0). In words: SSB-ssDNA binding inhibitors – biochemical, fluorescence polarization, NIH Clinical Collection, counter-screen for HCV NS3 helicase inhibitor project (AID 743271; in the data active means inhibition above about 28%). The following applies: E. coli SSB-DNA binding, stronger effect = higher value, concentration not given here. (In general: In fluorescence polarisation assays a small probe gives low polarisation when free and higher when bound to something large.)

Test [5] can be described thus: compounds distorting NS3 helicase fluorescence signal – biochemical, NIH Clinical Collection, artefact control for HCV NS3 helicase inhibitor project (AID 743272; call rule not given here;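 further: HCV NS3 helicase with a Cy5 labelled single stranded DNA probe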). Particulars: fluorescence interference counterscreen, HCV NS3 helicase assay; stronger effect = lower value. In general terms: Counterscreens check selectivity or assay interference.
Test [6] is described as follows: modulation of C. elegans fzo-1 (AID 1259413; call rule not given here;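 further: fzo-1 mutant C. elegans worms in liquid wells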). Particulars: C. elegans fzo-1 modulator screen, mean read-out; stronger effect = higher value.
The nature of test [7]: EMT-state selective cytotoxicity in co-culture – imaging, PC-3E GFP, TEM4-18 mCherry, primary screen (AID 1345086;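 active means compounds killing one labelled cell type while sparing the other, by normalised counts and ratio limits, not self-fluorescent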;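 on all read-outs here: cells exposed to compound for 72 h before imaging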;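 on red/green cell ratio (normalised): normalised mesenchymal count divided by normalised epithelial count so high means epithelial killing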). The following applies: PC-3E GFP / TEM4-18 mCherry co-culture, imaging cell counts, at 1 µM; for red/green cell ratio (normalised): actives lie on both sides, counts scaled to control wells, 1 = unselective.
A short description of test [8]: viability loss with induced miR-34 in A549 – imaging, A549 dox-inducible miR-34, nuclei and caspase counts, primary screen (AID 1347080;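 active means compounds whose cell count with miR-34 switched on is under 0.7 times the count with it off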). Particulars: A549 miR-34 inducible, Hoechst nuclei count, 48 h.
Test [9] in a line: MELAS cybrid and Rieske KO viability enhancers – cell-based, MELAS cybrids, Rieske KO mouse fibroblasts, CellTiter-Glo, primary screen (AID 1508586;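 active means mean z-score across replicates of 1.96 or higher in either the MELAS or the Rieske mutant cell line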;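 further: z relative to plate mean and SD of compound and empty wells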). Particulars: low glucose. Background: In ATP-based viability assays light output follows the ATP content of the culture.
Test [10] concerns the target NAD(+) hydrolase SARM1 (Homo sapiens) (UniProt Q6SZW1). The experiment in a line: blocking NAD cleavage by SARM1 SAM-TIR – cell lysate, NAD-Glo luminescence (AID 1508614;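 active means compound whose remaining NAD level is above about 45 nM, limit read from the data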). The following applies: SAM-TIR HEK293T lysate NADase, at 1 µM, stronger effect = higher value.
Test [11] can be described thus: galactose survival enhancers in mitochondrial complex I cybrids – cell-based, galactose medium, ATP luminescence, primary screen (AID 1645843;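 active means z-score of at least 1.8 in each of two replicates, scored against plate mean and spread of sample wells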;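 further: positive z means more ATP and so rescue of galactose-driven cybrid death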). The following applies: complex I mutant cybrid cells, 72 h, stronger effect = higher value.
Test [12] concerns F380Y. In words: BK channel mutant inhibitors and activators – cell-based, U2OS BacMam, thallium flux, beta subunits, selectivity assay, profiling panel (AID 1259406;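 active means thallium flux through the channel raised or lowered by more than 3 SD from vehicle-only wells, actives on both sides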;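 further: initial slope of Thallos dye fluorescence rise after thallium is added; log ratio against the mean of 0.3% DMSO vehicle wells on the same plate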). The following applies: U2OS BacMam BK variants, at 30 µM.
Test [13] relates to F380Y/beta2Delta. The test is described as above. The following applies: U2OS BacMam BK variants, at 30 µM.
Test [14] concerns the target Calcium-activated potassium channel subunit alpha-1 (Homo sapiens) + Leucine-rich repeat-containing protein 26 (Homo sapiens) (UniProt Q12791+Q2I0M4). The description is as above. Particulars: U2OS BacMam BK variants, F380Y/Slo1WT/gamma1, at 30 µM.
Test [15] concerns R275C. The description is as above. Particulars: U2OS BacMam BK variants, at 30 µM.
In test [16] the test system is R275C/beta1. Described as above. The following applies: U2OS BacMam BK variants, at 30 µM.
For test [17], the system named is R275C/beta2Delta. The test is described as above. Particulars: U2OS BacMam BK variants, at 30 µM.
Test [18] is described as follows: P. berghei load reduction in hepatocytes – cell-based, HepG2, luciferase luminescence, HepG2 viability, primary screen (AID 624349; in the data active means parasite load remaining mostly below about 12%, no sharp cut-off; inactive means mostly above about 10%;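 further: 100% = mean of DMSO negative control wells on the same plate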). Particulars: P. berghei liver stage in HepG2, luciferase luminescence, concentration not given here; parasite load remaining: stronger effect = lower value; viability: measured here: HepG2 viability without parasites.
Test [19] deals with Mitogen-activated protein kinase 7 (Homo sapiens) (UniProt Q13164). The experiment in a line: Gal4-ERK5 driven luciferase induction – cell-based, HTS, primary screen (AID 1508626;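 active means luciferase signal above three times the same-plate solvent-only control wells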;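 further: luciferase driven by Gal4-ERK5 fusion binding five Gal4 sites before minimal TATA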). The following applies: HeLa Gal4-ERK5 transactivation, 18 h, at 5 µM, stronger effect = higher value.
Where [20] appears, read: measured here: epithelial PC-3E GFP cell survival.
The mark [21] stands for this setting: measured here: mesenchymal TEM4-18 mCherry cell survival.
Setting [22] is: measured here: total cells without miR-34 induction.
Where [23] appears, read: MELAS cybrid survival, CellTiter-Glo 48 h, stronger effect = higher value.
Where [24] appears, read: Rieske KO mouse fibroblast survival, CellTiter-Glo 72 h.
[25] abbreviates: stronger effect = lower value, cell number ratio, induced over uninduced.
[26] abbreviates: measured here: relative caspase fold change +Dox/-Dox.
[27] abbreviates: measured here: total cells with miR-34 induction, stronger effect = lower value.

Chain of NAD(+) hydrolase SARM1 (Homo sapiens) (Q6SZW1 whole entry, looked up): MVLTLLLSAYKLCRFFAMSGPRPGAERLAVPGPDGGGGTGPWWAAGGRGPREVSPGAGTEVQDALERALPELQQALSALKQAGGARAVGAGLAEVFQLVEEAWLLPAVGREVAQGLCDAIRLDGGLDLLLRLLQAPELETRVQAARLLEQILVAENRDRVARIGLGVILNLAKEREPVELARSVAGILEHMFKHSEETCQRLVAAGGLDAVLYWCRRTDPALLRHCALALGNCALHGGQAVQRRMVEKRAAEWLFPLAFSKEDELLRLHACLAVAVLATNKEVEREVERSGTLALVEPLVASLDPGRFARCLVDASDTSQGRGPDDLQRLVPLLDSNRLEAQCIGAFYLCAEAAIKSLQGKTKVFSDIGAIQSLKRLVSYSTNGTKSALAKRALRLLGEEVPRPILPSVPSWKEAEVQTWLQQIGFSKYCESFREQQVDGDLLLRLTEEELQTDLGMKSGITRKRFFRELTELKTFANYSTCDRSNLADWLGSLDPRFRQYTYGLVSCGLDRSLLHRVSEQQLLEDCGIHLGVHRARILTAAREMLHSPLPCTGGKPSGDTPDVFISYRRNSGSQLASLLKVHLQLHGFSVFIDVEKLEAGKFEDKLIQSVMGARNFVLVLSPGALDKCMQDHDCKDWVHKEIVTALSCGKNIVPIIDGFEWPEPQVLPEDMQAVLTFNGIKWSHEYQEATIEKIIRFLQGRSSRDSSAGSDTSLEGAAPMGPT
Chain of Mitogen-activated protein kinase 7 (Homo sapiens) (Q13164 whole entry, looked up, the tested form may be a part): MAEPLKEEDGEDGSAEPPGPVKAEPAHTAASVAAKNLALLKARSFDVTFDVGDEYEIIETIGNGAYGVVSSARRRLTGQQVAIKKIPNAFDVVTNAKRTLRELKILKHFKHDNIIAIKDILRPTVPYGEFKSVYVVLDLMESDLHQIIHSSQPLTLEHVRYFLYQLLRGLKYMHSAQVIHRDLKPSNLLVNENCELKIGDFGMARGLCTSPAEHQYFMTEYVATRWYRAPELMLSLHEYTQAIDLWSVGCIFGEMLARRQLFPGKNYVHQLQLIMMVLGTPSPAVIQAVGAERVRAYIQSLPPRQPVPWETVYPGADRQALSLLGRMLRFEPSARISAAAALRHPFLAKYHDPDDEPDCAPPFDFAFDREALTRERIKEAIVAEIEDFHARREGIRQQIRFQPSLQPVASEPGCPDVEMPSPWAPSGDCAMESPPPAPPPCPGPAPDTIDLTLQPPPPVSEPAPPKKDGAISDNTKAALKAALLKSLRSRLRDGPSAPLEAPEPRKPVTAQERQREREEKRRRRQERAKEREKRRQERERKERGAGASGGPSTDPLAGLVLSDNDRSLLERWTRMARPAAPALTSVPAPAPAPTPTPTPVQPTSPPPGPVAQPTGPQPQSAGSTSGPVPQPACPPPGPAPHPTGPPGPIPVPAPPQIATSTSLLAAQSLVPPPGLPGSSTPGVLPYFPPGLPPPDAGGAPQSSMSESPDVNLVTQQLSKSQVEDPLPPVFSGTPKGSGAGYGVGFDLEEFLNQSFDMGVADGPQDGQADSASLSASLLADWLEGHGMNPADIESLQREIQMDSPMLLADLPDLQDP
Chain of 6-phosphogluconate dehydrogenase, decarboxylating (Homo sapiens) (P52209 whole entry, looked up): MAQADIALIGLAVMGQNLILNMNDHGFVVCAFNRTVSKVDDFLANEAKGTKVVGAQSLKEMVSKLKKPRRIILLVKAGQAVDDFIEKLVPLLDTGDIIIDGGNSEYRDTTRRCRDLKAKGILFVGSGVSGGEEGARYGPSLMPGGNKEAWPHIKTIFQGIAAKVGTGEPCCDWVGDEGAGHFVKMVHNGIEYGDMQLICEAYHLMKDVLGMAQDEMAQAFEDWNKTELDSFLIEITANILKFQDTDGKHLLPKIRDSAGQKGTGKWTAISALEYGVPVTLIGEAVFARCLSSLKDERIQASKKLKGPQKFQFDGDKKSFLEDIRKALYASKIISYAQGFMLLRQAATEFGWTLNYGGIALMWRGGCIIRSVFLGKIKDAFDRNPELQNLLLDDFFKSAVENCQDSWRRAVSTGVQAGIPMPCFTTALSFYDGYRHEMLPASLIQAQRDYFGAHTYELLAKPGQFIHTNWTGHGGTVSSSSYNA
Chain of Calcium-activated potassium channel subunit alpha-1 (Homo sapiens) + Leucine-rich repeat-containing protein 26 (Homo sapiens) (Q2I0M4 whole entry, looked up, one chain of several): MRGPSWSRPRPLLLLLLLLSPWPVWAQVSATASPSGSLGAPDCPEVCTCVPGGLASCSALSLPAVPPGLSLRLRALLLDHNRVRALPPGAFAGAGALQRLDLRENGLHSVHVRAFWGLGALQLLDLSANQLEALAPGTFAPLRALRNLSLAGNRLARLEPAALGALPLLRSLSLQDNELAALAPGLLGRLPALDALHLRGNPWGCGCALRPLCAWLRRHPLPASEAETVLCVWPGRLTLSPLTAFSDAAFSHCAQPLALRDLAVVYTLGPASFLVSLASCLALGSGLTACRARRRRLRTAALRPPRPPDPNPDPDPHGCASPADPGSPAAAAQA

In the case of `CC(=O)O[C@H]1C[C@@H](O)C(C)(C)[C@@H]2C[C@@H](OC(C)=O)[C@]3(C)[C@H](CC[C@@]4(C)[C@@H](c5ccoc5)OC(=O)[C@H]5O[C@@]534)[C@@]12C`, the inhibition (usually the change of the read-out against control, counted positive when it falls) in test [1] is 1.48% (inactive).
The same measure, in the same setting: to `CC(=O)[C@H]1CC[C@H]2[C@@H]3CC(=O)C4=CC(=O)CC[C@]4(C)[C@H]3CC[C@]12C` belongs -2.73% (inactive); to `COC(=O)C[C@H]1C(C)(C)C(=O)[C@@H]2CC3C4=CC(=O)O[C@@H](c5ccoc5)[C@]4(C)CC[C@@H]3[C@@]1(C)C2=O` (some centres undefined), 12.7% (inactive); to `COc1ccc(-c2coc3c(OC)c(OC)cc(OC)c3c2=O)cc1`, 4.09% (inactive).
On the same count and under the same terms, to `CC(=O)Oc1cc2c(c(C)c1OC(C)=O)CC=C1[C@@]2(C)CC[C@@]2(C)[C@@H]3C[C@](C)(C(=O)O)CC[C@]3(C)CC[C@]12C` belongs 0.972% (inactive).
In the case of `C[N+]1(C)CCC(OC(=O)C(O)(c2ccccc2)C2CCCC2)C1` (centres undefined), the fluorescence ratio in test [2] is 1.05 (inactive) and 1.06 (inactive); in test [5] it was 1.05 (inactive) and 1 (inactive). Also, the inhibition was 2.77% (inactive) and 0.45% (inactive) in [3]; 1.44% (inactive) and 1.81% (inactive) in test [4]. Also, the mean signal in [6] was 254 (inactive). Also, in test [7], the red/green cell ratio (normalised) is 0.8 (inactive). Moreover, the results for the normalised cell number in test [7] (setting [20]) and in [7] (setting [21]) were 1.28 and 1.02, respectively. Also, the cell count in test [8] (setting [22]) was 11400 and 10400 and 13800. For the same compound, the z-score was 0.599 (inactive) in test [9] (setting [23]); 0.684 in test [9] (setting [24]); 0.385 (inactive) and 0.61 (inactive) in test [11]. In addition, the remaining NAD in test [10] was 10 nM (inactive). For the same compound, the log fold change Tl+ flux in [12] was -0.0314 (inactive) and -0.0508 (inactive); in [13] it was 0.0168 (inactive) and -0.0515 (inactive); in test [14], -0.0241 (inactive) and -0.0355 (inactive); in test [15] it was -0.0259 (inactive) and -0.0857 (inactive); in test [16] it was 0.0143 (inactive) and 0.0309 (inactive); in [17], 0.0449 (inactive) and -0.0318 (inactive).
For the compound `Oc1cc(O)cc(/C=C/c2ccccc2)c1`, the inhibition in test [1] is -1.17% (inactive).
On the same count and under the same terms, to `CC(=O)O[C@H]1CC[C@]2(C)C3=CC(=O)[C@@]4(C)C(C[C@@H]5OC6(OCC(C)CC6Br)C(C)[C@@H]54)C3CC[C@H]2C1` (some centres undefined) belongs 6.67% (inactive).
In the case of `Oc1ccc2c(c1)OC[C@H]1c3cc4c(cc3O[C@@H]21)OCO4`, the inhibition in [1] was -3% (inactive).
As to `CC1(C)C=CC(=O)[C@]2(C)[C@H]3CC[C@@]4(C)[C@H](c5ccoc5)OC(=O)[C@H]5O[C@]54[C@]3(C)C(=O)C[C@@H]12`, the inhibition in test [1] was -8.35% (inactive).
In the case of `O=S(=O)(c1cccc2cnccc12)N1CCCNCC1`, the parasite load remaining in [18] was 62.2% (inactive) and 44.5% (inactive). The viability (in general, a read-out of living cells in per cent, often relative to untreated cells) in test [18] was 103% and 67.7%. The red/green cell ratio (normalised) in test [7] was 1.1 (inactive). Also, the results for the normalised cell number in test [7] (setting [20]) and in test [7] (setting [21]) were 0.86 and 0.95, respectively. The z-score was -0.155 (inactive) and -0.944 (inactive) in test [9] (setting [23]); -1.52 and 0.0333 in [9] (setting [24]); -0.745 (inactive) and -1.1 (inactive) in test [11]. The remaining NAD in [10] was 10 nM (inactive).
`CC(C)c1c(C(=O)Nc2ccccc2)c(-c2ccccc2)c(-c2ccc(F)cc2)n1CC[C@@H](O)C[C@@H](O)CC(=O)O`: the inhibition in test [1] was 17.2% (inactive). Also, the fold change in test [8] (setting [25]) is 1.27 (inactive); in test [8] (setting [26]) it was 1.55. For the same compound, the cell count came out at 5410 in [8] (setting [27]) and 4270 in test [8] (setting [22]). In addition, the z-score in [9] (setting [23]) was -2.11 (inactive); in [9] (setting [24]), -0.779; in test [11] it was -0.8 (inactive). Moreover, in test [10], the remaining NAD was 10 nM (inactive). The luciferase signal in [19] was 28 AU (inactive).
For `CC(=O)Oc1ccc(/C=C2\N=C(c3ccccc3)OC2=O)cc1`, the inhibition in test [1] was 0.187% (inactive).
For the compound `CC(C)(C)CC(C)(C)c1ccc(OCCOCC[N+](C)(C)Cc2ccccc2)cc1`, the inhibition in test [1] is -3.07% (inactive). Also, the fold change in [8] (setting [25]) is 0.798 (inactive) and 0.823 (inactive) and 0.768 (inactive); in test [8] (setting [26]), 1.51 and 1.83 and 3.74. Further, the cell count in test [8] (setting [27]) was 2760 and 5310 and 8060; in test [8] (setting [22]) it was 3460 and 6450 and 10500. In addition, the z-score in test [9] (setting [23]) was -0.38 (inactive) and -2.14 (inactive); in [9] (setting [24]), -0.151 and 1.32. The remaining NAD in test [10] is 13 nM (inactive). Moreover, the luciferase signal in [19] was 44 AU (inactive).
As for `COc1ccc(-c2nc3ccc(C4=NNC(=O)CC4C)cc3[nH]2)cc1` (centres undefined), the fold change in [8] (setting [25]) was 0.906 (inactive); in [8] (setting [26]) it was 1.1. The cell count in [8] (setting [27]) was found to be 5650; in test [8] (setting [22]), 6230. Besides, the z-score in test [9] (setting [23]) was 1.76 (inactive); in [9] (setting [24]) it was 0.199.
`CS(=O)(=O)c1ccc([C@@H](O)[C@@H](CF)NC(=O)C(Cl)Cl)cc1`: in test [18], the parasite load remaining was 110% (inactive) and 27.9% (inactive). The viability in test [18] was 101% and 68.5%. In addition, the fold change in test [8] (setting [25]) was 0.925 (inactive) and 0.937 (inactive); in [8] (setting [26]) it was 0.927 and 1.15. Further, the cell count was 8300 and 9020 in test [8] (setting [27]); 8980 and 9620 in test [8] (setting [22]). Moreover, the z-score is -0.214 (inactive) and 0.287 (inactive) in test [9] (setting [23]); -1.14 and -0.231 in test [9] (setting [24]); -1.65 (inactive) in test [11]. Besides, the remaining NAD in test [10] is 10 nM (inactive). The luciferase signal in test [19] was 136 AU (inactive).
Take `Cc1ccc(/C(=C\CN2CCCC2)c2ccccn2)cc1`: the inhibition in test [1] is 2.89% (inactive). For the same compound, the red/green cell ratio (normalised) in test [7] is 1.28 (inactive). The normalised cell number was determined as 0.94 in test [7] (setting [20]) and 1.2 in test [7] (setting [21]). Further, the z-score in [9] (setting [23]) was 0.293 (inactive) and -0.295 (inactive); in test [9] (setting [24]), 0.187 and -0.783; in test [11], -0.245 (inactive) and -0.1 (inactive) and 0.365 (inactive). Besides, in test [10], the remaining NAD was 10 nM (inactive). For the same compound, the luciferase signal in [19] was 152 AU (inactive).
As for `Nc1nc2[nH]c(=O)c(=O)[nH]c2c(=O)[nH]1`, in test [1], the inhibition is 13.8% (inactive).
